SW480 rereplic: A quantitative high throughput screen for small molecules that induce DNA re-replication in SW480 colon adenocarcinoma cells. Potency, µM (titrated, usually from 46.1 µM), for inactives: at the top dose re-replication activation, actives largely listed as activators. AID 624297, 2012. SW480 DNA re-replication, Hoechst DNA content imaging, 48 h. 340,000 compounds, 1.8% hits; note: % of control where 0% means no effect; nearly all actives have a fitted effect of over 55% in size
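Treated cells incubate 48 hr (37 C, 5% CO2), are stained 40 min with Hoechst, and nuclear fluorescence is enumerated; a rise in nuclei with high DNA signal marks re-replication.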
MCF10A rerep: A quantitative high throughput screen for small molecules that induce DNA re-replication in MCF 10a normal breast cells; MCF 10A DNA re-replication, Hoechst nuclear intensity, 48 h; Potency, µM (doses to about 46.1 µM), without a hit: top-dose activity, positive = re-replication, usual class: activators; 350,000 compounds, 2.9% hits; AID 624296, 2012; note: % of control where 0% means no effect; nearly all actives have a fitted effect of over 50% in size
ELG1 DNA repair: qHTS screen for small molecules that inhibit ELG1-dependent DNA repair in human embryonic kidney (HEK293T) cells expressing luciferase-tagged ELG1 | HEK293T ELG1-luciferase reporter, luminescence, 16 h; DNA damage induced by 5-fluorouridine | 330,000 compounds, 2.3% hits | Potency, µM (titrated, usually from 46.1 µM), inactives show top-dose activity change, negative = inhibition, usual class: inhibitors | AID 504467, 2011; note: % is set by controls: 0 for no effect and ±100 for the full control effect; nearly all actives have a fitted effect of over 55% in size
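Reporter activity after DNA damage by 5-fluorouridine is monitored. Compound-treated cells incubate 16 hr at 37 °C, then ONE-Glo is added for 30 min before luminescence reading.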
KB-V1 MDR tox: qHTS assay for MDR1-selective chemotherapeutics: Primary screen using the drug-selected MDR subline cells KB-V1; 400,000 compounds, 3.4% hits; KB-V1 MDR cells viability, CellTiter-Glo, 72 h; Potency, µM (highest dose often 46.1 µM), actives largely listed as cytotoxic; note: % is set by controls: 0 for no effect and ±100 for the full control effect; nearly all actives have a fitted effect of over 60% in size
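Cytotoxicity toward P-gp-expressing KB-V1 cells was determined as loss of CellTiter-Glo luminescence after 72 h at 37 degrees C. Compounds were tested in quantitative HTS format across a concentration range, with curves fitted to normalized data.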
KB-3-1 cytotox: qHTS assay for MDR1-selective chemotherapeutics: Primary screen using the parental adenocarcinoma cell KB-3-1; Potency, µM (highest dose often 46.1 µM), hits mostly cytotoxic; AID 1347075, 2019; KB-3-1 viability, CellTiter-Glo ATP luminescence, 72 h; 400,000 compounds, 1.4% hits; note: % is set by controls: 0 for no effect and ±100 for the full control effect; nearly all actives have a fitted effect of over 60% in size
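Cytotoxicity in the drug-sensitive parental line KB-3-1 was scored as loss of CellTiter-Glo luminescence following 72 h incubation with compound. Values come from curve fitting of normalized concentration-response data.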
Active calls of the source: *; i = inactive; ? = inconclusive; · = not tested or not shown; [ ] = dose if it differs, or a comment. Compounds with a hit are over-represented: about 8.2% of the library has one in this group of screens. Calls come from the whole dose curve; as a rule, active = well fitted curve in the direction sought with a large enough effect; inconclusive = small, poorly fitted or top-dose-only effect, or another doubt; inactive = no such curve, though single readings can be large; an effect the other way counts as inactive or inconclusive. Potency is the fitted concentration of half-maximal effect.

SMILES	SW480 rereplic	MCF10A rerep	ELG1 DNA repair	KB-V1 MDR tox	KB-3-1 cytotox
COc1ccc(-c2cc(NC=O)c3ncc(-c4cnn(C)c4)n3c2)cc1	·	·	·	18µM*	?
CCOC(=O)Cn1c(-c2cccnc2Cl)nc2cc(Cl)c(Cl)cc21	-9%	6%	0%	21µM*	i
Cc1nn(Cc2ccccc2Cl)c(C)c1NC(=O)c1noc2c1CCCCC2	6%	?	-13%	i	?
O=[N+]([O-])c1ccc(Nc2ccc(F)cc2)nc1	0%	-2%	?	?	i
COc1ccc(NC(=O)CN(C)C(=O)/C=C/c2ccc(S(=O)(=O)N3CCCCCC3)cc2)cc1	13%	?	?	21µM*	?
CCS(=O)(=O)N1CCC(C(=O)NC2CCCCC2)CC1	-5%	?	9%	i	i
CCn1cc(C(=O)NCC2CCCO2)c(=O)c2cc(S(=O)(=O)N(C)C3CCCCC3)ccc21 (centres undefined)	-5%	10%	16µM*	i	i
COc1ccc(C(=O)N2CCN(c3cccc(Cl)c3)CC2)c(OC)c1	?	18µM*	-20%	?	15µM*
O=C(COc1ccc(F)c(Cl)c1)Nc1ccc(N2CCOCC2)cc1	-1%	-46%	-16%	i	i
CCC1=Nc2cc(C(=O)NCCCOC)ccc2Sc2ccc(Br)cc21	·	·	·	?	0.82µM*
COc1ccc(CNc2nc3c(c(=O)n(Cc4ccc(F)cc4)c(=O)n3C)n2C)cc1	4%	12%	18µM*	i	?
O=C(C[n+]1cccc2ccccc21)c1ccc([N+](=O)[O-])cc1	22%	?	21µM*	i	?
O=C(C/C=N/OCc1c(Cl)cccc1Cl)c1ccc(Cl)cc1	16%	23µM*	5%	i	i
Cc1c(C(=O)OC2CCCC2)[nH]c2c1C(=O)CC(c1ccco1)C2 (centres undefined)	?	?	-10%	0.58µM*	0.52µM*
c1ccc(CNc2nc(-c3cccnc3)nc3ccccc23)cc1	24%	8%	?	i	i
O=C(CCN1C(=O)C2CCCCC2C1=O)N1CCN(S(=O)(=O)c2c(F)cccc2F)CC1 (centres undefined)	-6%	0%	20%	?	?
Cn1c(=O)oc2cc(S(=O)(=O)NCCC(=O)Nc3ccc(F)cc3F)ccc21	·	·	·	i	i
CN1/C(=C\C(=O)COc2ccc3c(c2)OCO3)C(C)(C)c2ccccc21	?	13µM*	-28%	?	?
O=C(Nc1ccccc1C(=O)NC1CCCCC1)c1ccccc1	-7%	-5%	?	i	i
Cc1ccccc1S(=O)(=O)N1[C@@H](c2ccc(Cl)cc2)C(C(=O)O)=CC[C@H]1c1ccc(Cl)cc1	2%	16µM*	0%	i	i
CC(OC(=O)c1ccc(-c2ccc(O)cc2)cc1)C(=O)NC1CCCCC1C (centres undefined)	8%	17%	8%	16µM*	?
Cc1cc(C)cc(NC(=O)CCS(=O)(=O)c2ccc3c(c2)oc(=O)n3C)c1	·	·	·	i	i
O=C1C(=O)N(C2CCN(C(=O)c3ccc(F)cc3)CC2)CCN1Cc1ccc(F)cc1	·	·	·	?	i
CCOC(=O)C1(CCOC)CCN(Cc2ccc(COC)o2)CC1	-1%	-3%	10%	i	i
COc1ccc2cc(C#N)c(N3CCN(C(=O)c4ccccc4C)CC3)nc2c1	8%	1%	13µM*	?	i
SMILES	SW480 rereplic	MCF10A rerep	ELG1 DNA repair	KB-V1 MDR tox	KB-3-1 cytotox
Cc1ccc(N=C2NC(=O)/C(=C/c3cccs3)S2)cc1C	-1%	16µM*	26%	?	i
O=C(Cc1cccs1)Nc1nc2c(s1)CCCC2	5%	?	?	12µM*	?
COc1ccc(N2CCOCC2)c(NC(=O)COc2cccc(C)c2)c1	-4%	-1%	?	13µM*	i
Cc1ccc(C(=O)NCCc2ccccc2)cc1S(=O)(=O)N1CCOCC1	-11%	0%	?	i	i
CCCCNS(=O)(=O)c1ccc(NC(=O)Cc2ccc(OC)cc2)cc1	-1%	3%	?	i	i
Cc1ccc(-n2nnnc2CNC(=O)c2ccc([N+](=O)[O-])o2)cc1C	13µM*	?	?	i	15µM*
O=C1NC(c2ccc(Cl)c([N+](=O)[O-])c2)Nc2ccccc21 (centres undefined)	72%	6%	-18%	i	?
CCOC(=O)c1c(C)[nH]c(C)c1S(=O)(=O)NCC(=O)NCc1ccc(C)cc1	·	·	·	i	i
CCc1cccc(NS(=O)(=O)c2ccc3c(c2)CC(C)N3C(=O)C2CC2)c1 (centres undefined)	·	·	·	13µM*	?
C=CCCC(=O)N1C[C@H]2CCN(C)[C@H]2C[C@H]1c1ccc(Br)cc1	·	·	·	i	i
Cc1ccc(N(CC(=O)NCc2ccc(F)cc2)C(=O)c2ccco2)cc1C	1%	-5%	2%	?	i
Cc1cc(F)ccc1-c1cc(C(=O)N2CCN(c3ccncc3)CC2)[nH]n1	·	·	·	i	i
COc1ccccc1N1CCN(C(=O)CN(Cc2ccccc2)S(C)(=O)=O)CC1	2%	7%	?	10µM*	i
O=C(Nc1ccc(Cl)cn1)c1ccccc1SCc1ccccc1	-14%[9.22 µM]	4%	-14%	i	i
COc1ccc(NC(=O)c2ccc3c(c2)c(C)c(C)n3Cc2ccc(F)cc2)cc1	·	·	·	8.2µM*	12µM*
CN(Cc1c(F)cccc1Cl)c1nnnn1-c1ccccc1	-3%	6%	-5%	21µM*	i
Cc1cccc(C2CC(=O)Nc3cc4c(cc32)OCO4)c1 (centres undefined)	·	·	·	i	?
O=C(Nc1ccc(N2CCCC2)c(Cl)c1)c1ccco1	-9%	-5%	?	?	i
COc1ccc(NC(=O)COc2cccc3c2OC(C)(C)C3)c(OC)c1	-1%	?	6%	i	i
COc1ccc(OC2CCN(S(=O)(=O)c3ccc(OC)cc3)CC2)cc1	-2%	4%	15µM*	i	i
